Assay outcomes (PubChem BioAssay)
Hits are enriched below; roughly 1.8% of the tested compounds scored in any of these assays.
GLP1R inv ag = inverse agonists of human GLP-1 receptor. HEK293 GLP-1R CRE-luciferase, luminescence, 24 h; GLP-1R form is constitutively active. actives 1.6% (n = 410,000). Potency, µM (series often up to 38.3 µM), inactives show at the highest dose activity change, negative = inhibition, actives largely listed as inhibitors; note: % is set by controls: 0 for no effect and ±100 for the full control effect; nearly all actives have a fitted effect of over 55% in size
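HEK293 cells stably co-expressing constitutively active GLP-1R and a cAMP-responsive luciferase reporter were seeded in DMEM with 10% Nu serum, given compounds after 12 h, and incubated 24 h at 37 deg C. Luminescence was then read.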
GLP-1R agonist = GLP-1 receptor (human) agonism. actives 0.007% (n = 380,000). Potency, µM (series often up to 45.6 µM), for the others: at the top dose activation, most hits filed as activators. P43220. AID 624172. HEK293 GLP-1R CRE-luciferase, luminescence, 4-6 h; cells express a hypersensitive GLP-1R form; note: % of control where 0% means no effect
PGK inhibitor = T. brucei PGK inhibition; P07378; PGK/GAPDH coupled, Kinase-Glo luminescence, 60 min; Potency, µM (titrated, usually from 57.5 µM), inactives show top-dose activity change, negative = inhibition, hits mostly inhibitors; actives 0.043% (n = 380,000); note: % is set by controls: 0 for no effect and ±100 for the full control effect; nearly all actives have a fitted effect of over 60% in size
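Luminescent ATP detection (Kinase-Glo Plus) follows a 60-minute room-temperature incubation, with wells lacking PGK as controls. Buffer: 100 mM TEA (pH 7.6), 5 mM MgCl2, 0.01% Tween-20. Coupling enzyme GAPDH (100 nM final) supplies unstable 1,3-BPG in-well.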
Tb PFK inh = inhibitors of T. brucei phosphofructokinase; T. brucei PFK, ADP-Glo luminescence; Potency, µM (titrated, usually from 57.5 µM), inactives show top-dose activity, negative = inhibition, actives largely listed as inhibitors; actives 0.17% (n = 330,000); AID 485367;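 note: 0% = uninhibited 1x PFK enzyme wells and -100% = no-enzyme wells; nearly all actives have a fitted effect of over 60% in size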
Target sequence (O15648 whole entry, looked up): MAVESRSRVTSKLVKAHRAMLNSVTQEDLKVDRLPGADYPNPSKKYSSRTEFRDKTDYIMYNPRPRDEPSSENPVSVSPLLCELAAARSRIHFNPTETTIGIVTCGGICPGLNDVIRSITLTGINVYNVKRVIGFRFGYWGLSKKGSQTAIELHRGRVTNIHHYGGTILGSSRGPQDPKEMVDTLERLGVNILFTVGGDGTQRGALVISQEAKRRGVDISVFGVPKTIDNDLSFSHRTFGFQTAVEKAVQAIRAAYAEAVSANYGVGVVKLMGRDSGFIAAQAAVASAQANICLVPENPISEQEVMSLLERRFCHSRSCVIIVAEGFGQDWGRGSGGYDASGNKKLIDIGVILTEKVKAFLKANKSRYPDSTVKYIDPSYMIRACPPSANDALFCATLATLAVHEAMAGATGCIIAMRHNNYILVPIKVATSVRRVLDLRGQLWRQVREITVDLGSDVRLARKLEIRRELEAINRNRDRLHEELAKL
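Compounds were pin-transferred as a titration series up to 57 uM into substrate buffer (0.5 mM F6P, 0.1 mM ATP, pH 8.0), then 1.25 nM PFK was added and reactions ran 45 min before ADP-Glo detection.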
HEK293 tox = cytotoxicity counter-screen for GLP-1 receptor inverse agonists | HEK293 cAMP-luciferase reporter cells, luminescence, 24 h | AID 624418 | actives 0.13% (n = 410,000) | Potency, µM (titrated, usually from 38.3 µM), inactives show top-dose activity change, negative = inhibition, actives largely listed as inhibitors;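 note: loss of luciferase light is scored as toxicity; % is set by controls: 0 for no effect and ±100 for the full control effect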
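MLSMR compounds, 24 hr on cells at 37 deg C/5% CO2; luminescence after luciferase reagent (12 min RT). Inhibition counted as the undesired cytotoxic outcome.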
Pin1 inh = blocks the human prolyl isomerase Pin1; Q13526; Pin1 FP peptide displacement, HiFluor488, 10 min; Potency, µM (top dose mostly 115 µM), for inactives: top-dose activity, negative = inhibition, actives largely listed as inhibitors; actives 0.009% (n = 390,000); AID 504891; active = well fitted inhibition curve with a large enough effect in the polarisation, with a control signal flat, not every such curve was filed as active; inconclusive = small, poorly fitted or top-dose-only effect, or effect the other way, or a change in a side signal; inactive = no such curve, though single readings can be large or run the other way; the % refers to the polarisation; note: % is set by controls: 0 for no effect and ±100 for the full control effect
Numbers without * were called inactive; i = inactive; ? = inconclusive; . = no result given; ! = not active in a repeat; [ ] = remark or other dose. Unless noted, calls come from the whole dose curve; as a rule, active = well fitted curve in the direction sought with a large enough effect; inconclusive = small, poorly fitted or top-dose-only effect, or another doubt; inactive = no such curve, though single readings can be large; an effect the other way counts as inactive or inconclusive. Potency is the fitted concentration of half-maximal effect.

SMILES | GLP1R inv ag | GLP-1R agonist | PGK inhibitor | Tb PFK inh | HEK293 tox | Pin1 inh
COc1ccc(C=Cc2ccc3ccccc3n2)c(OC)c1 | 4.47µM* | -4.7% | ? | . | 120.6% | .
CCCCCCc1cc2cc(-c3nnc(-c4cccc(Cl)c4)o3)c(=O)oc2cc1O | 10.2% | . | -3.1% | . | 6.6% | ?
S=C(NCCSCc1ccc(Cl)cc1Cl)Nc1ccccc1 | 3.55µM* | -0.3% | -0.5% | -4.4% | -8.0% | ?
Cn1c(-c2ccccc2O)cc2ccccc21 | 10µM* | 1.3% | -2.0% | -6.2% | -8.6% | -3.2%
COc1cccc(C(=O)Nc2nnc(-c3ccc(Cl)cc3)o2)c1 | 10µM* | -2.4% | -0.7% | 3.9% | -28.7% | 4.7%
CSc1nn(Cc2ccc(F)cc2)c(N)c1S(=O)(=O)c1ccc(Cl)cc1 | ? | . | 7.9% | . | -4.5% | ?
C[C@@H]1CN([C@H](C)CO)C(=O)c2cc(NC(=O)Nc3ccc(C(F)(F)F)cc3)ccc2O[C@H]1CN(C)S(=O)(=O)c1ccc(Cl)cc1 | 3.16µM* | -2.6% | 12.7% | -0.9% | -28.0% | 38.0%
OC(CNc1ccccc1)Cn1ccc2ccccc21 (stereo not given) | 11.2µM* | 2.9% | -8.8% | -1.9% | 0.3% | ?
CC(C)(C)OC(=O)N(Cc1ccccc1)Cc1ccccc1OCc1cccc(NC(=O)C2CCC2)c1 | ? | 13.1% | 5.3% | . | 7.5% | -3.1%
CCN(Cc1ccccc1)C(=O)c1nc(-c2cccc(F)c2)n2c1CCCCC2 | ? | . | -1.2% | . | 9.3% | 0.6%
Cc1cc(C(=O)COC(=O)Cc2n[nH]c(=O)c3ccccc23)c(C)n1-c1cccc(C(F)(F)F)c1 | 7.08µM* | -0.8% | -5.5% | -1.0% | -19.7% | 35.6%
O=C(Cn1c(=O)oc2cc(S(=O)(=O)N3CCCCC3)ccc21)NCc1ccc(F)cc1 | ? | . | 9.3% | . | 5.9% | 7.5%
CN1CC[C@H](CN2c3ccccc3Sc3ccccc32)C1 | . | -1.7% | . | . | . | .
O=C(NCc1ccccc1)c1cc2sccc2n1Cc1ccc(F)cc1 | 10µM* | -3.5% | i | . | 2.8% | 8.0%
COc1ccc(C(=O)Cn2c(=N)n(C)c3ccccc32)cc1 | -16.9% | 17.6% | 0.4% | 4.8% | 3.5% | 1.3%
CC(C1CC1)N(Cc1ccccc1)C(=S)Nc1cccc(C(F)(F)F)c1 (stereo not given) | 10µM* | 1.1% | -20.0% | 0.5% | -8.5% | 0.7%
CCOc1ccc(C(C)NC(=S)NC2CCCCC2)cc1 (stereo not given) | ? | -5.4% | -2.3% | -0.7% | 11.2µM* | ?
COC(=O)c1ccccc1-c1ccc(/C=N/Nc2nc(N3CCCC3)nc(N3CCCC3)n2)o1 | 10µM* | 7.5% | i | -3.4% | ? | 5.8%
Cc1c(C(=O)N(Cc2ccccc2)Cc2cccs2)cnn1-c1ccc(Cl)cc1 | 5.62µM* | 14.8% | 11.2% | 6.7% | ? | 2.4%
CCOC(=O)N1CCc2c(sc3c2c(=O)n(Cc2ccccc2)c(=O)n3Cc2cccc(C)c2)C1 | 10µM*! | 7.7% | 2.4% | 6.8% | 2.6% | -0.5%
COc1cc(/C=N/NC(=O)Cc2csc(C)n2)ccc1OCC(C)C | 13.2% | 7.2% | -1.5% | -2.1% | -8.5% | 2.2%
N#C[C@H]1C[C@H]2C[C@@H]2N1C(=O)[C@@H](N)C12CC3CC(CC(O)(C3)C1)C2 | . | -3.6% | . | . | . | .
O=C(Cn1ncc2c3ccccc3n(Cc3ccccc3)c2c1=O)N1CCCCCC1 | -17.5% | . | -3.5% | . | -14.6% | -1.4%
O=C1c2ccccc2-c2onc3ccc(NCCCn4ccnc4)c1c23 | -13.5% | 18.9% | -2.9%[11.5 µM] | -4.6% | 12.6µM* | ?
